High-throughput results: PubChem BioAssay, several laboratories
Compounds with a hit are over-represented: about 3.3% of the library has one in this group of screens.
Statin myotox sup: protects C2C12 myotubes from simvastatin toxicity. rescue of ATP level, % at 7.49 µM. ATP luminescence, 48 h; scaled: DMSO 0, geranylgeraniol control 100. 330,000 compounds, 0.78% hits. AID 602340;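 active = mean ATP rescue above about 67%, or every replicate alone reaching that limit, limit read from the data, passing the limit was not always enough; inconclusive = no clear call, values can overlap the other calls; inactive = mean under the limit and some replicate under it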;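 also: myotubes were challenged with 10 µM simvastatin during compound exposure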
esBAF inh: SWI/SNF esBAF complex inhibition | AID 602393 | mouse ES cells, Bmi1-luciferase knock-in reporter, 24 h; 100% = twice the neutral-well signal | reporter increase, % at 12.5 µM | 350,000 compounds, 2% hits; in the data active = activation above about 40%; inconclusive = no clear call, values can overlap the other calls;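 also: 0% = median of the plate's neutral control wells and 100% = double that signal; a rise in the Bmi1 reporter signal indicates esBAF inhibition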
Wnt act: Wnt/beta-catenin pathway activation; Wnt/beta-catenin reporter cell assay, activator, plate reader; 300,000 compounds, 1.2% hits; activation, % at 9.35 µM; in the data active = activation above about 30%, passing the limit was not always enough; inconclusive = no clear call, values can overlap the other calls;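 also: 0% = neutral control wells and 100% = positive control wells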
GAA850 FXN act: increases GAA850 frataxin promoter reporter activity | HEK293 lucGAA850 FXN promoter luciferase reporter, 24 h; percent of 10 µM SAHA response | 360,000 compounds, 0.56% hits | activation, % at 6 µM;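 active = activation above the average of all compounds screened plus 3 SD, cutoff fixed separately per campaign, cut at about 7.5% in these data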;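 also: 0% = DMSO wells and 100% = 10 µM SAHA wells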
MITF TRPM1 HTS: MITF TRPM1 promoter activation in melanoma cells | 300,000 compounds, 0.75% hits | SK-MEL-5 TRPM1-promoter luciferase, 24 h; % of positive control, neutral wells = 0 | AID 588334 | activation, % at 12.5 µM;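 active = mean activation of at least 80% with every replicate also reaching 80%; inconclusive = mean reaches 80% but some replicate falls short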;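 also: 0% = neutral control wells and 100% = parthenolide positive control wells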
* hit, by the source's call; ? = inconclusive; · = no result given.

SMILES	Statin myotox sup	esBAF inh	Wnt act	GAA850 FXN act	MITF TRPM1 HTS
C[C@@H]1CN([C@H](C)CO)C(=O)c2cc(NC(=O)NC3CCCCC3)ccc2O[C@@H](C)CCCCO[C@H]1CN(C)Cc1ccc2c(c1)OCO2	·	-9	·	·	·
O=C(N[C@@H]1CC[C@H](CC(=O)N2CCc3ccccc3C2)O[C@@H]1CO)C1CCC1	1	-5	·	·	·
COc1ccc2[nH]c(C(=O)NCc3ccccc3)cc2c1	·	·	4	-2	·
COc1ccc(S(=O)(=O)N(C)C[C@@H]2Oc3ccc(NC(=O)Nc4c(C)noc4C)cc3C(=O)N([C@@H](C)CO)C[C@@H]2C)cc1	1	-5	·	·	·
Cc1cccc2c1-c1sc(C(=O)Nc3nccs3)cc1CO2	-40	47*	27	-1	58
C[C@H](CO)N1C[C@H](C)[C@H](CN(C)Cc2ccncc2)Oc2ccc(NC(=O)Cc3ccccc3)cc2C1=O	1	1	·	·	·
CC(C)c1cn(CC[C@@H]2CC[C@@H](NC(=O)c3cccc(F)c3)[C@@H](CO)O2)nn1	-6	-2	·	·	·
C[C@@H]1CCCCO[C@@H](CN(C)CC2CCCCC2)[C@@H](C)CN([C@@H](C)CO)C(=O)c2cc(NS(=O)(=O)c3cccs3)ccc2O1	·	6	·	·	·
Cc1ccc(-c2nc3ccc([N+](=O)[O-])cc3[nH]2)cc1	·	·	19	1	13
CCC(=O)N1CCc2cc(Br)cc(S(=O)(=O)CC(=O)OC)c21	105*	-3	·	0	-5
O=C(O)CC(NC(=O)OCc1ccccc1)c1ccccc1 (configuration not stated)	93*	-3	·	0	1
O=C(c1ccc2ncsc2c1)N1CCN(c2cccc(C(F)(F)F)c2)CC1	-62	46*	1	-3	1
COc1ccc(-c2cnc3cccnn23)cn1	-2	11	0	2	·
COc1ccc(C2(NC(C)=O)CCN(C(=O)c3cccs3)CC2)cc1	99*	-7	·	1	7
O=C(Nc1ccc2c(c1)CCC2)Nc1ccc(F)cc1F	-9	71*	41*	4	79
C[C@H](NC(=O)N(C)C[C@H]1OCc2ccccc2-c2c(n(C)c3ccccc23)C(=O)N([C@H](C)CO)C[C@@H]1C)c1ccccc1	·	-1	·	·	·
O=C(OCC(=O)N1CCCCCC1)c1ccccc1Br	-12	54*	14	4	75
COc1ccc(COc2cccnc2N)cc1	0	31	5	4	24
O=C(NCCc1ccccn1)c1ccc2nc(Cc3ccccc3F)oc2c1	6	72*	16	3	54
COc1ccc(N2CCN(C(=O)Cn3nnc(-c4cccs4)n3)CC2)cc1	6	-7	·	1	-11
CCCCCCCNC(=O)C1(CC2CC(c3ccc(Cl)cc3)=NO2)CCN(C(=O)OC(C)(C)C)CC1 (configuration not stated)	121*	-4	-2	-1	-7
Cc1csc(NC(=O)CSc2nnc(CCNC(=O)c3cccs3)n2C)n1	98*	2	-1	1	3
O=C(COc1ccccc1)NCCSc1ccccc1	0	52*	18	0	·
CCOCCCNC(=O)c1cccc(OC2CCN(S(C)(=O)=O)CC2)c1	27	67*	13	4	·
COCC(C)NS(=O)(=O)c1ccc(C)cc1 (configuration not stated)	141*	-9	-1	0	-10
SMILES	Statin myotox sup	esBAF inh	Wnt act	GAA850 FXN act	MITF TRPM1 HTS
COc1ccc(NC(=O)C2(C)CCN2Cc2cccc(OC)c2OC)cc1OC (configuration not stated)	-1	7	-3	1	·
COc1cc(/C=N/NC(=O)c2cccnc2)ccc1OC(=O)c1ccc2c(c1)OCO2	·	·	46*	1	-2
CC(C)C(=O)Nc1nc(-c2ccc([N+](=O)[O-])cc2)cs1	·	·	-1	5	21
O=C(c1cnc(Cc2c[nH]c3ccccc23)c(I)c1)N1CCCCC1	5	49*	7	-3	·
Cc1ccc(NC(=O)C(=O)NNC(=O)c2cccs2)cc1	·	·	2	2	7
Cc1ccc(OCC(=O)O/N=C(\N)c2cccnc2)cc1	·	·	14	3	37
O=C(NNC(=S)Nc1ccccc1Cl)c1ccccc1Cl	-2	53*	26	4	78
CCOC(=O)c1cnc(SCc2cccc(C)c2)nc1N	·	·	40*	3	61
CN1C(=CC=C2C=C(I)C(=O)C(I)=C2)C(C)(C)c2ccccc21	-59	-26	1	2	-5
O=C(NCC[C@@H]1CC[C@@H](NC(=O)C2CCCCC2)[C@@H](CO)O1)c1cnccn1	-1	-2	·	·	·
O=C(Nc1ccccc1)O/N=C/c1ccc(F)cc1	-8	48*	14	1	·
Cc1cc(NC(=O)CCS(=O)(=O)c2nc(-c3ccccc3)cc(C(F)(F)F)n2)no1	·	11	-2	4	·
COc1cc(C(=O)OCC(=O)NCc2ccco2)cc(OC)c1OC	3	-8	-3	0	-15
COc1ccc(-n2nc(C(=O)NCC(=O)N3CCC(C)CC3)c3ccccc3c2=O)cc1Cl	-10	47*	8	2	79
CCSc1ncnc2c1oc1ccccc12	-7	16	0	3	38
O=C1NCCN/C1=C\C(=O)c1ccc(F)cc1	·	·	15	4	26
CC(C)NC(=O)c1ccc(-c2ccc(Cl)c(C(F)(F)F)c2)o1	·	·	·	-1	0
COc1ccc(S(=O)(=O)N(C)C[C@@H]2OCCCC[C@@H](C)Oc3ccc(NC(=O)C4CCCCC4)cc3C(=O)N([C@@H](C)CO)C[C@H]2C)cc1	·	1	·	·	·
CCn1c(CNc2ccc(C(=O)O)cc2)nc2ccccc21	-13	6	2	2	-10
COc1ccc(OCc2cc(C(=O)N(C)CC3CCCCO3)no2)c(Cl)c1 (configuration not stated)	3	41*	19	3	44
CCOC(=O)N1CCC(NC(=O)c2oc3c(F)cccc3c2C)CC1	9	50*	13	3	44
CC(C)(C)Nc1ncnc2sc(-c3ccccc3)cc12	-26	9	0	1	-10
CCOc1ccc2cc(/C=C/C(=O)c3ccco3)c(Cl)nc2c1	-2	57*	·	3	·
